Rab9 promoter act – qHTS Assay for Rab9 Promoter Activators. 2.8% of 320,000 active. AID 485297, 2010. Huh7 Rab9 promoter-luciferase reporter, luminescence, 24 h. Potency, µM (top dose mostly 9.22 µM), for the others: at the top dose activation, negative = inhibition, actives largely listed as activators; also: % of control where 0% means no effect; nearly all actives have a fitted effect of over 60% in size
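Huh7 reporter line, Rab9 promoter upstream of luciferase. Compound exposure 24 h at 37 °C in reduced-serum medium with 10% FBS. Read-out: luminescence.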
ELG1 DNA repair – qHTS screen for small molecules that inhibit ELG1-dependent DNA repair in human embryonic kidney (HEK293T) cells expressing luciferase-tagged ELG1. 2.3% of 330,000 active. Potency, µM (top dose mostly 46.1 µM), for inactives: at the top dose activity change, negative = inhibition, usual class: inhibitors. HEK293T ELG1-luciferase reporter, luminescence, 16 h; DNA damage induced by 5-fluorouridine; also: % is scaled to controls: 0 for no effect and ±100 for the full control effect; nearly all actives have a fitted effect of over 55% in size
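5-Fluorouridine DNA damage + compound/DMSO, 2,000 cells/well, 16 h, 37 °C/5% CO2. ONE-Glo, 30 min RT, luminescence. Readout = decrease in reporter signal.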
ELG1 genotoxic – qHTS screen for small molecules that induce genotoxicity in human embryonic kidney (HEK293T) cells expressing luciferase-tagged ELG1; Potency, µM (top dose mostly 46 µM), for the others: top-dose activity change, positive = activation, hits mostly activators; HEK293T ELG1-luciferase reporter, luminescence, 16 h; 1.3% of 330,000 active; also: % of control where 0% means no effect; nearly all actives have a fitted effect of over 60% in size
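HEK293T cells expressing luciferase-tagged ELG1 were treated with compound or DMSO for 16 hr at 37°C. Luciferase activity was then read after 30 min with ONE-Glo at room temperature; rising signal flags genetic stress.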
FLuc counter – qHTS profiling assay for firefly luciferase inhibitor/activator using purifed enzyme and Km concentrations of substrates (counterscreen for miR-21 project); Luciferin 4-monooxygenase (Photinus pyralis), P08659; purified FLuc, Km substrates, luminescence inhibition; Potency, µM (titrated, usually from 57.5 µM), for inactives: top-dose activity change, negative = inhibition, hits mostly inhibitors; 6.9% of 360,000 active; AID 588342, 2011;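 also: plate controls were vehicle for no effect and reference inhibitor for full effect; nearly all actives have a fitted effect of over 55% in size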
Target sequence (P08659 whole entry, looked up): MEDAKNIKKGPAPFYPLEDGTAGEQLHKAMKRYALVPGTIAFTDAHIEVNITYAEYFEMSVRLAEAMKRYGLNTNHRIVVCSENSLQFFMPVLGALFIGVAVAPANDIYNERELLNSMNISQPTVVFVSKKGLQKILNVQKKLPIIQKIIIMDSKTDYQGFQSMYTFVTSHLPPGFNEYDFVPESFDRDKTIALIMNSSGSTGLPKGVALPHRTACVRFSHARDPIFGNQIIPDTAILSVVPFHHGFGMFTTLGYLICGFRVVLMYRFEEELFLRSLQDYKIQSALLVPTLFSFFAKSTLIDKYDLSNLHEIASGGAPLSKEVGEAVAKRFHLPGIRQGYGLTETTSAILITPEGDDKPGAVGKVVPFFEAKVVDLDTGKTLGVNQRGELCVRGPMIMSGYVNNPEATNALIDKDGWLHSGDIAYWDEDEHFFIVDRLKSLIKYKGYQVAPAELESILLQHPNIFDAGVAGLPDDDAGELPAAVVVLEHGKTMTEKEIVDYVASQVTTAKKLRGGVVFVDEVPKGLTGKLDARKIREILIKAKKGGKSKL
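Biochemical qHTS of compounds, final roughly 60 µM downward over six points, against 10 nM purified firefly luciferase using Km concentrations of substrates (10 uM D-luciferin, 10 uM ATP) in Tris acetate pH 7.5 buffer; luminescence output.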
SMN2 splice enh – qHTS Assay for Enhancers of SMN2 Splice Variant Expression | 2.8% of 210,000 active | HEK293 SMN2-luciferase splicing reporter, luminescence, 30-36 h | Potency, µM (top dose mostly 46.1 µM), for the others: at the highest dose activity change, positive = activation, most hits filed as activators; also: % of control where 0% means no effect; nearly all actives have a fitted effect of over 55% in size
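HEK293 cells carry an SMN2 […]–luciferase reporter in which exon 7 inclusion puts luciferase in frame. Cells were plated 10-12 h before compound addition, then incubated 30-36 h at 37C. ONE-Glo luminescence was read; sodium butyrate at 4.5 mM final served as control.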
NPC1 prom act – qHTS Assay for NPC1 Promoter Activators. Potency, µM (doses to about 9.22 µM), for the others: at the top dose activation, most hits filed as activators. 2.4% of 320,000 active. Huh7 NPC1 promoter luciferase reporter, 24 h; also: % of control where 0% means no effect; nearly all actives have a fitted effect of over 60% in size
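Readout is luciferase luminescence, reflecting NPC1 promoter activation in stably transfected Huh7 cells after 24 h compound exposure at 37 °C in reduced-serum medium with 10% FBS.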
* = called active by the depositor; ? = inconclusive; nt = no result given; [ ] = remark or other dose. Rows were chosen to be rich in hits. Some 9.2% of all compounds tested hit in one or more screens of this group. Calls follow the shape of the dose curve; as a rule, active = well fitted curve in the direction sought with a large enough effect; inconclusive = small, poorly fitted or top-dose-only effect, or another doubt; inactive = no such curve, though single readings can be large; an effect the other way counts as inactive or inconclusive. Potency is read from the fitted curve at half-maximal effect.

SMILES	Rab9 promoter act	ELG1 DNA repair	ELG1 genotoxic	FLuc counter	SMN2 splice enh	NPC1 prom act
NC(=O)c1c(NC(=O)c2ccco2)sc2c1CCC2	2µM*	?	11µM*	9.5µM*	13µM*	3.5µM*
Cc1cc(-c2ccccc2)nc(N/N=C/c2ccc(O)cc2)n1	0%	-4%	-2%	1.5µM*	nt	12%
Cc1ccc2c(=O)c(C(=O)c3ccccc3)cn(CC(=O)Nc3ccc(C)c(Cl)c3)c2n1	nt	nt	nt	-3%	nt	nt
Cn1c(NC(=O)c2cccc(Cn3cc(Cl)cn3)c2)nc2ccccc21	2.2µM*	?	10µM*	19µM*	13µM*	2.2µM*
COc1cc(OC)cc(C(=O)NCCNc2nc3cc(C)cc(C)c3cc2C#N)c1	-2%	16µM*	-8%	-1%	nt	-2%
CC(C)(C(=O)Nc1nccs1)c1ccccc1	-7%	0%	-8%	-6%	1%	5%
O=C(OCC1CC(c2ccccc2)=NO1)c1ccc(Br)cc1 (configuration not stated)	2%	?	0%	6%	?	0%
CC(=O)Nc1ccc(NC(=O)C(C)OC(=O)[C@@H]2CCCN2C(=O)c2cccs2)cc1 (some centres not stated)	nt	4%	6%	nt	nt	nt
Cc1ccc(NC(=S)N2CCCC(c3nc4ccccc4[nH]3)C2)cc1 (configuration not stated)	-1%	0%	0%	-10%	-1%	0%
CCCc1[nH]n(-c2nc3ccccc3s2)c(=O)c1C=NCCCOC	5%	?	7%	-16%	nt	13%
Cc1ccc2nc(-c3ccc(SCC(=O)Nc4nc(C)cs4)nc3)[nH]c2c1	2.8µM*	?	?	0.54µM*	6.3µM*	3.5µM*
CCOC(=O)c1[nH]c2ccc(OC)cc2c1NC(=O)CN1CCN(c2ccccn2)CC1	-4%	?	-6%	2%	-2%	-2%
Cc1nc2cc(-c3cccc(F)c3)nn2c(C)c1CCC(=O)NC(C)CCc1ccco1 (configuration not stated)	-2%	?	-5%	15µM*	5%	0%
COc1ccc(NC(=O)Nc2ccc3nccnc3c2)cc1	0.4µM*	?	13%	4.3µM*	?	3.2µM*
COc1ccc(C=Nc2cccnc2N)cc1	12%	?	8%	11µM*	nt	8%
Cc1nn(C)c(Cl)c1CN1CCCC(C(=O)Nc2cccc(-n3cccn3)c2)C1 (configuration not stated)	0%	16µM*	-18%	1%	nt	-8%
COc1ccc(/C=N\NC(=O)CC(=O)Nc2cccc(Cl)c2)cc1OC	-2%	3%	4%	-11%	-21%	-4%
CCCCc1c(C)nc2cc(-c3ccco3)[nH]n2c1=O	?	?	?	12µM*	nt	?
Cc1cc(C)c(NC(=O)CSc2ccc(-c3cccnc3)nn2)c(C)c1	-1%	-16%	0%	-6%	-28%	0%
O=C(N/N=C/c1ccccn1)c1ccc(Br)o1	0%	-8%	5%	-22%	-12%	-4%
CS(=O)(=O)c1ccc(-c2csc(N3CCC(C(N)=O)CC3)n2)cc1	nt	nt	nt	-9%	nt	nt
COCC(C)NC(=O)c1cc(-c2cccc(OC)c2)on1 (configuration not stated)	2.2µM*	?	?	?	?	?
CCOc1ccc(S(=O)(=O)/N=C(/Nc2ccc(C(C)=O)cc2)c2ccccc2)cc1	nt	?	-8%	nt	nt	nt
O=C(Nc1nc2nc(-c3ccccc3)cc(=O)n2[nH]1)c1ccc(F)cc1	20%	nt	nt	?	-3%	5%
COc1ccc(CNC(=O)c2ccc3c(c2)nc2n3CCCCC2)cc1	nt	nt	nt	17µM*	nt	nt
SMILES	Rab9 promoter act	ELG1 DNA repair	ELG1 genotoxic	FLuc counter	SMN2 splice enh	NPC1 prom act
COc1ccc(OCc2ccc(C(=O)O)cc2)cc1	?	26%	12%	6.7µM*	5µM*	?
CCOC(=O)c1ccc(NC(=O)CSc2nnc(CNC(=O)c3ccc(OC)cc3)n2CC)cc1	nt	nt	nt	15µM*	8%	nt
CCCCCCc1cc2cc(-c3nnc(-c4ccccc4OC)o3)c(=O)oc2cc1O	2%	7.3µM*	-18%	?	-96%	-1%
Cc1cccc2[nH]c3c(N4CC=C(c5ccc(F)cc5)CC4)ncnc3c12	-5%	12µM*	-12%	-12%	nt	-6%
Fc1cccc(/C=N/Nc2cc(N3CCOCC3)ncn2)c1	2µM*	?	?	4.8µM*	nt	1.8µM*
Cn1c(=O)[nH]c2nnc(-c3ccc(Cl)c(Cl)c3)nc2c1=O	?	?	?	3.4µM*	nt	0.71µM*
Cc1ccc(NC(=O)C(Cc2ccccc2)NS(=O)(=O)c2ccc3c(c2)oc(=O)n3C)c(Cl)c1 (configuration not stated)	nt	nt	nt	-2%	0%	nt
CCc1ccc(S(=O)(=O)c2nnn3c2nc(NCc2cccc(OC)c2)c2cc(Cl)ccc23)cc1	nt	nt	nt	1%	2%	nt
CC(C)(C)C(=O)Nc1nc2c(s1)CN(Cc1ccccc1)CC2	3.2µM*	?	?	?	?	?
Cc1ccc(C(=O)Nc2ccc(N3CCOCC3)cc2)cc1	4µM*	?	21µM*	12µM*	nt	2.8µM*
Cc1ccc(C=C2C(=O)c3ccccc3C2=O)o1	1%	?	8%	0.48µM*	-8%[1.84 µM]	2%
Cc1ccc(-c2cc(N)n(-c3ccccc3)n2)cc1	2.8µM*	?	?	1.7µM*	11µM*	1.1µM*
O=C1N/C(=N/N=C/c2ccccc2O)SC1Cc1ccc(F)cc1 (configuration not stated)	20%	?	-4%	5%	nt	-4%
Cc1cc(N2CCN(c3ccccc3)CC2)nc2ccccc12	14%	11%	4%	15µM*	nt	11%
CNC(=S)Nc1ccc(Br)cc1	0%	15%	-1%	3%	8%	4%
CCCCN1CCCC1CNC(=O)c1cc(C#N)c2ccccc2c1OC (configuration not stated)	-7%	nt	nt	-5%	nt	-1%
O=C(CCc1nc2ccccc2c(=O)[nH]1)Nc1nnc(SCc2ccccc2F)s1	?	?	?	19µM*	nt	29%
O=C(CN1CCC(n2nnc3cc(F)ccc32)CC1)NC1CC1	0%	0%	-3%	-1%	-17%	-8%
CCC(CO)Oc1cc(NCc2ccccc2F)c2ncn(C(C)C)c2c1 (configuration not stated)	-3%	?	4%	-1%	nt	-1%
O=C(CSc1nc2c([nH]c3ccccc32)c(=O)n1-c1cccc(Cl)c1)N1CCCC1	nt	nt	nt	3%	nt	nt
CCc1ccccc1NC(=O)CSc1ncc(S(=O)(=O)c2ccc(C(C)C)cc2)c(N)n1	nt	nt	nt	-14%	nt	nt
Cc1[nH]c2ccc(C(=O)OC(C)C(=O)NCc3ccccc3)cc2c1C (configuration not stated)	-20%	?	-7%	2%	nt	-16%

Screening results as filed in PubChem.
